Among the data in PubChem BioAssay (NCATS) are outcome values, retold here.

Results filed as inconclusive are left out. The source made the active and inactive calls. The call rests on the fitted dose curve; in most records, active means well fitted cell-killing curve with a large enough effect; inconclusive means small, poorly fitted or top-dose-only effect, or effect the other way; inactive means flat fitted curve, though single readings scatter.

This assay in a line: Cell Viability - HUV-EC-C (AID 542). Further: nearly all actives have a fitted effect of over 35% in size. To be noted: HUV-EC-C endothelial cell viability, qHTS; series mostly up to 92.2 µM. The source says:
NIH Chemical Genomics Center [NCGC]
NIH Molecular Libraries Screening Centers Network [MLSCN]
National Institutes of Environmental Health Sciences [NIEHS]
National Toxicology Program [NTP]
We have developed a 1536-well cell-based assay for quantitative high throughput screening (qHTS) against a number of cell lines to determine in vitro cytotoxicity of small molecules. This particular assay uses the HUV-EC-C cell line which is derived from normal human vascular endothelial cells.
NCGC Assay Protocol Summary:
The CellTiter-Glo luminescent cell viability assay (Promega) is a homogeneous method to measure the number of viable cells in culture. The end point readout of this assay is based on quantitation of intracellular ATP, an indicator of metabolic activity, using the luciferase reaction. Luciferase catalyzes the oxidation of beetle Luciferin to oxyluciferin and light in the presence of ATP. The luminescent signal is proportional to amount of ATP present.
Using the CellTiter-Glo luminescent cell viability assay, the amount of cellular ATP was measured in the HUV-EC-C cell line with complete culture medium following compound treatment for 40 hours. The assay was performed in opaque white Kalypsys 1536-well plates. In the screen, tamoxifen and doxorubicin were used as positive controls. Library compounds were measured for their ability to cause acute toxicity in the cell line, as reflected by a decrease in intracellular ATP levels, in a concentration-dependent manner. […] AC50 values were determined from concentration-response data modeled with the standard Hill equation.
qHTS protocol for CellTiter Glo HUV-EC-C cellular assay
[Step] [Parameter] [Value] [Description]
1. Reagent; 5 uL; 1000 HUV-EC-C cells/well
2. Time; 5 hr; 37 °C incubation
4. Controls; 23 nL; Tamoxifen 0.34 uM to 100 uM & Doxorubicin 0.02 nM to 100 uM
5. Time; 40 hr; 37 °C incubation
6. Reagent; 5 uL; CellTiter Glo reagent
7. Time; 20 min; Room Temperature
8. Detection; Luminescence; Viewlux plate reader
Keywords: cell viability, cytotoxicity, HUV-EC-C cell line, luminescence, NTPHTS, NTPHTS_NCGC, NIEHS, EPA, DSSTox, MLSMR, MLSCN, NIH Roadmap, qHTS, NCGC
(In qHTS, concentration-response curves come from the screen itself.)
For `CC(C)(c1ccc(OCC2CO2)cc1)c1ccc(OCC2CO2)cc1` (stereo not drawn), the call was inactive. Consider `CCOc1cc(C=O)ccc1O`, for which the outcome was inactive. As for `Oc1c(Cl)c(Cl)c(Cl)c(Cl)c1Cl`, the result was inactive. As to `CC(=O)/C=C/c1ccccc1`, the compound was called inactive. As for `COC1=CC(=O)OC(CCc2ccc3c(c2)OCO3)C1` (stereo not drawn), the compound was called inactive. For `COC(=O)c1ccccc1C(=O)OC`, the call was inactive.

Take `c1ccc(Nc2ccc3ccccc3c2)cc1`: the result was inactive. As for `CC(C)COC(=O)c1ccccc1C(=O)OCC(C)C`, the outcome was inactive. In the case of `CCOC(=O)c1ccccc1N`, the outcome was inactive. Under `Cc1ccccc1O` stands “inactive”.

As for `Oc1ccccc1Cl`, the compound was classed as inactive. For `c1ccc2c(c1)-c1cccc3cccc-2c13`, the result was inactive. With `O=Cc1ccccc1`, the outcome was inactive.
